A selection: hits, their analogues and other compounds. The true share with any hit is near 3.1%.
PAX8 reporter = inhibitors of PAX8 transcriptional activity in RMG-I cells; RMG-I TPO-luciferase reporter, SteadyGlo, 24 h; inhibition, % at 12.6 µM; 360,000 compounds, 1.2% hits; AID 652154;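 active = mean replicate inhibition at least 60% with every replicate also reaching 60%; inconclusive = only one of the two criteria is met; inactive = mean below 60% and not all replicates reaching 60%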;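 also: luciferase light reporting Pax8 driven TPO promoter activity; plate controls were median of neutral control wells for no effect and mitoxantrone controls for full effect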
EWS-Fli block = EWS/Fli transcriptional activity inhibition. A673 NR0B1-luciferase reporter, viability-normalised. 350,000 compounds, 0.67% hits. inhibition, % at 12.6 µM;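 active = mean inhibition of at least 50% after viability correction, with every replicate also passing that limit; inconclusive = mean reaches 50% but only one of two replicates passes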;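 also: firefly luciferase signal divided by Alamar Blue viability fluorescence both relative to DMSO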
INS-1E GSIS act = GLuc luminescence reporter in INS-1E cells, primary screen for activators of glucose-dependent secretion of insulin; INS-1E GLuc reporter insulin secretion, 2-3 h; activation, % at 16.6 µM; 370,000 compounds, 0.61% hits; AID 743287;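 active = lowest replicate activation of at least 40%, so every replicate reaches that level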;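 also: 0% = median of neutral control wells and 100% = median of IBMX positive control wells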
C2C12 statin = suppression of simvastatin myotoxicity | AID 602340 | rescue of ATP level, % at 7.49 µM | 330,000 compounds, 0.78% hits | C2C12 myotubes + simvastatin, ATP luminescence, 48 h; scaled: DMSO 0, geranylgeraniol control 100;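 active = mean ATP rescue above about 67%, or every replicate alone reaching that limit, limit read from the data, passing the limit was not always enough; inconclusive = no clear call, values can overlap the other calls; inactive = mean under the limit and some replicate under it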;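 also: myotubes were challenged with 10 µM simvastatin during compound exposure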
HIV Env fusion = blocks HIV Env-driven cell-cell fusion; inhibition, % at 12.3 µM; 360,000 compounds, 1.1% hits; HeLa-JRFL Env/CEM21 cell fusion, luciferase; AID 651610;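 active = mean replicate inhibition score of at least 50 and every replicate individually at or above 50; inconclusive = only one of the two criteria met; inactive = mean below 50 and not all replicates reaching 50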;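 also: 0% = plate neutral controls and 100% = maraviroc near 300 nM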
miR-122 sensor = inhibitors of miR-122 in Huh7 cells | Huh7 miR-122 Renilla luciferase sensor, 48 h; neutral wells = 0, positive control = 100 | activation (reporter increase), % at 12.5 µM | 340,000 compounds, 0.3% hits;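 active = mean replicate activation score at least 90 and every replicate individually at or above 90; inconclusive = only one of the two criteria met; inactive = neither criterion met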;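 also: higher luciferase means less miR-122 activity so hits act as miR-122 inhibitors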
The depositor's hits bear a star; ? = inconclusive; . = no result shown; [ ] = dose if it differs, or a comment.

SMILES	PAX8 reporter	EWS-Fli block	INS-1E GSIS act	C2C12 statin	HIV Env fusion	miR-122 sensor
N=c1n(CCO)c2ccccc2n1Cc1ccccc1	.	.	.	86*	.	-8
COC(=O)[C@@H]1[C@@H](CO)[C@@H]2Cn3c(ccc(-c4ccccc4F)c3=O)[C@H]1N2Cc1ccccc1	10	-1	2	7	.	-4[16.7 µM]
Oc1ccc(/C=N/NP(=S)(c2ccccc2)c2ccccc2)cc1	2	.	.	1	-47	96*
COC(=O)[C@H]1[C@H](CO)[C@H]2Cn3c(ccc(C4=CCCCC4)c3=O)[C@@H]1N2Cc1ccccc1OC	3	-7	5	.	.	.
O=S1(=O)N(CCN2CC=C(c3c[nH]c4cc(F)ccc34)CC2)c2cccc3c2N1CCC3	85*	13	-7	-54	?	-11
COC(=O)[C@@H]1[C@@H](CO)[C@@H]2Cn3c(ccc(C4=CCCCC4)c3=O)[C@H]1N2CC1CCCCC1	.	0	-9	.	.	.
Cc1ccc(-c2cc(-c3ccccc3)cc(-c3ccccc3)[n+]2-c2ccccc2)cc1	95*	61*	4	-273	23	-23
O=C(Cc1ccccc1)N1CCCCN2[C@@H](CO)[C@H](c3ccc(C#Cc4ccccc4)cc3)[C@@H]2C1	27	.	-22	.	.	-9[16.7 µM]
COC(=O)C1=C(c2cc3ccccc3s2)C[C@@H]2CC[C@H]1N2C(=O)NCC1CC1	13	0	-16	-9	-5	.
COC(=O)C1=C(c2cc3ccccc3s2)C[C@@H]2CC[C@H]1N2C(=O)NCc1ccc(C(F)(F)F)cc1	66*	7	-25	0	3	.
O=c1[nH]c2ccccc2n1C1CCN(C(c2nnnn2-c2ccc3c(c2)OCCO3)C2CC2)CC1 (stereo unspecified)	86*	8	-46	-19	49	3
COC(=O)[C@H]1[C@H](CO)[C@H]2Cn3c(ccc(C4=CCCCC4)c3=O)[C@@H]1N2CC1CCCC1	.	4	-28	-23	.	-2[16.7 µM]
c1cnc(OCCN2CC2)cn1	87*	-5	.	.	17	.
COc1ccc(OC(=O)N(C)C[C@@H]2OCc3ccccc3-c3c(n(C)c4ccccc34)C(=O)N([C@H](C)CO)C[C@@H]2C)cc1	24	-83	-23	-5	69*	5
COC(=O)C1=C(c2ccc(F)cc2OCc2ccccc2)C[C@@H]2CC[C@H]1N2C(=O)NCc1ccc(C(F)(F)F)cc1	88*	7	2	-6	32	.
c1ccc(-c2cc(-c3ccccc3)[n+](-c3ccccc3)c(-c3ccccc3)c2)cc1	96*	69*	-49	.	80*	-59
COC(=O)[C@@H]1[C@@H](CO)[C@@H]2Cn3c(ccc(-c4ccccc4F)c3=O)[C@H]1N2C(C)=O	6	-7	3	-4	.	-3[16.7 µM]
CN(c1ccc(O)cc1)c1ccc([N+](=O)[O-])c2nonc12	8	-32	.	117*	-9	-6
COc1ccc(-n2nnnc2C(C2CC2)N2CCC(n3c(=O)[nH]c4ccccc43)CC2)cc1 (stereo unspecified)	20	2	-22	-2	-35	0
N=C1c2ccccc2CN1c1ccc(F)c([N+](=O)[O-])c1	13	12	67*	.	-2	-11
C[C@H](CO)N1C[C@H](C)[C@H](CN(C)C(=O)Oc2cccc3ccccc23)OCc2cn(nn2)CCCC1=O	11	0	14	6	.	4[16.7 µM]
O=c1c2ccccc2nc(CN2CCCCCC2)n1-c1ccc(F)cc1	.	.	-4	-42	71*	1
O=C(Cc1cccnc1)N1CCCCN2[C@H](CO)[C@H](c3ccc(C#CC4CC4)cc3)[C@@H]2C1	8	-6	.	.	.	1[16.7 µM]
COC(=O)C1=C(c2cc3ccccc3o2)C[C@@H]2CC[C@H]1N2C(=O)NCc1cccc2ccccc12	6	0	1	14	101*	7
COc1ccc(C2=CC(c3ccc(OC)c(OC)c3)c3c(c4ccccc4oc3=O)O2)cc1OC (stereo unspecified)	12	58*	-16	-36	-27	7
SMILES	PAX8 reporter	EWS-Fli block	INS-1E GSIS act	C2C12 statin	HIV Env fusion	miR-122 sensor
COC(=O)C1=C(c2ccccc2OCc2ccccc2)C[C@@H]2CC[C@H]1N2C(=O)NCc1ccc(C(F)(F)F)cc1	-2	-6	-30	-24	32	9
CCC(CC)N1CCN(Cc2nc3ccccc3c(=O)n2-c2ccc(F)cc2)CC1	-13	2	.	-7	2	-6
O=c1[nH]c2ccccc2n1C1CCN(C(c2ccccc2)c2nnnn2-c2ccc3c(c2)OCCO3)CC1 (stereo unspecified)	81*	17	-2	1	13	-4
NC(Cc1ccc(O)cc1)C(=O)NN=Cc1ccc(N(CCCl)CCCl)cc1 (stereo unspecified)	14	57*	.	3	-4	5
Cc1nc2cc(-c3ccc(Cl)cc3)nn2c(C)c1CCC(=O)N1CCC2(CC1)OCCO2	-25	.	.	-8	79*	-14
Fc1ccc(C(OCCN2CCN(CCCc3ccccc3)CC2)c2ccc(F)cc2)cc1	?	34	.	-37	71*	8
CCN(CC)C(=O)c1ccc(NC(=O)Nc2ccccc2F)cc1	15	62*	5	.	9	.
CNCCCc1ccccc1	1	.	.	2	-6	4
COc1ccc(C(=O)OC2C[C@H]3CC[C@H](C2)N3C)cc1OC (stereo partly specified)	-24	-2	-5	4	3	-3
C[C@H]1C[C@@H](C)C(=O)[C@@H]([C@H](O)CC2CC(=O)NC(=O)C2)C1	.	39	7	171*	.	-20
CCCNC(=O)[C@H]1[C@H](CO)[C@H]2Cn3c(cccc3=O)[C@H]2N1CC	.	7	22	.	.	.
CC=Cc1ccc2n(c1=O)C[C@@H]1[C@@H](CO)[C@H](C(=O)OC)[C@H]2N1CC1CCCCC1 (mixture of isomers)	-2	0	-5	-2	.	-3[16.7 µM]
CN(C)c1ccc(-[n+]2c(-c3ccccc3)cc(-c3ccccc3)cc2-c2ccccc2)cc1	88*	53*	-36	.	94*	-26
CCOC(=O)C1=C(C)OC(N)=C(C(=O)OCC)[C@@]12C(=O)N(CC(N)=O)c1ccccc12	.	.	.	98*	.	1
C=CCOC(=O)C1=C(C)OC(N)=C(C(=O)OCC)C12C(=O)N(CC(N)=O)c1ccccc12 (stereo unspecified)	15	.	.	3	-36	-3
CC(C)(C)c1cc(C=C(C#N)C#N)cc(C(C)(C)C)c1O	109*	48	.	-90	-16	-17
COC(=O)[C@H]1[C@H](CO)[C@H]2Cn3c(ccc(-c4cncnc4)c3=O)[C@@H]1N2S(=O)(=O)c1ccccc1C	-3	5	11	7	.	-7[16.7 µM]
CCCN1[C@@H]2c3ccc(-c4cccc(C(=O)N(C)C)c4)c(=O)n3C[C@H]1[C@H](CO)[C@H]2C(=O)OC	-6	12	13	-20	1[16.7 µM]	.

Screening data: PubChem, Broad Institute
